# Source: PubChem BioAssay (The Scripps Research Institute Molecular Screening Center)
# Hits are enriched below; roughly 0.9% of the tested compounds scored in any of these assays.
# SRC1 TRFRET art: counter-screen for PPARgamma SRC-1 recruitment agonists: TR-FRET artefact; 0.34% of 99,000 active; AID 1051; TR-FRET detection artefact counter-screen, emission ratio; stronger effect = higher value; TR-FRET ratio at 8 µM; in the data active = TR-FRET ratio above about 2300
# PPARg SRC-3 ag: agonists of human PPARgamma SRC-3 coactivator recruitment; biochemical PPARgamma/SRC-3 coactivator recruitment assay; 0.26% of 200,000 active; activation, % at 8 µM; P37231; in the data active = activation above about 23%
# PPARg SRC-1 ag: promotes SRC-1 coactivator recruitment by human PPARgamma; 0.41% of 200,000 active; activation, % at 8 µM; PPARgamma-SRC-1 coactivator recruitment biochemical assay; P37231; AID 631; in the data active = activation above about 19%
# TR-FRET SRC-2 ct: counter-screen for PPARgamma SRC-2 recruitment agonists: TR-FRET artefact; stronger effect = higher value; TR-FRET ratio at 8 µM; 0.4% of 200,000 active; AID 1049; in the data active = TR-FRET ratio above about 2000
# SRC3 TRFRET art: counter-screen for PPARgamma SRC-3 recruitment agonists: TR-FRET artefact; PPARgamma/SRC-3 format; stronger effect = higher value; TR-FRET ratio at 8 µM; 0.39% of 99,000 active; AID 1048; in the data active = TR-FRET ratio above about 2000
# PPARg SRC-2 ag: promotes SRC-2 coactivator recruitment by human PPARgamma | P37231 | PPARgamma LBD-SRC-2 recruitment, biochemical | activation, % at 8 µM | 0.34% of 200,000 active | AID 1032
# PPARg SRC2 conf: human PPARgamma SRC-2 recruitment agonism, confirmation. shares compounds with PPARg SRC-3 ag. 52% of 790 active. biochemical SRC-2 recruitment by PPARgamma. activation, % at 8 µM
# PPARg SRC1 conf: human PPARgamma SRC-1 recruitment agonism, confirmation; shares compounds with PPARg SRC-3 ag; PPARgamma–SRC-1 coactivator recruitment biochemical assay; activation, % at 8 µM; 43% of 790 active; in the data active = activation above about 20%
# PPARg SRC3 conf: human PPARgamma SRC-3 recruitment agonism, confirmation. shares compounds with PPARg SRC-3 ag. 29% of 790 active. activation, % at 8 µM. biochemical PPARgamma-SRC-3 coactivator recruitment, agonist mode. AID 1301; in the data active = activation above about 24%
# Numbers stand for hits; 0 = inactive; - = no result given. Cut-off read from the data, not from the text of the source, unless noted: active = activation above about 22%; inactive = the rest.
SMILES,SRC1 TRFRET art,PPARg SRC-3 ag,PPARg SRC-1 ag,TR-FRET SRC-2 ct,SRC3 TRFRET art,PPARg SRC-2 ag,PPARg SRC2 conf,PPARg SRC1 conf,PPARg SRC3 conf
COc1cnn(-c2ccccc2)c(=O)c1N(C)C,-,25.8,0,0,-,0,-,-,-
Brc1cc(Br)c2nc(-c3cccs3)ccc2c1,-,52,23,2365,-,45,36,24,0
CCOc1ccc(CCNC(=O)COc2cc(=O)n(C)c3ccccc23)cc1OCC,0,0,0,0,0,0,-,-,-
N#Cc1c(Cl)nc(SCc2ccccc2)nc1-c1ccccc1,-,70,59,2883,-,67,80,65,54
CCOc1ccc(CNc2ccc(N3CCCC3)cc2)cc1,-,0,0,0,-,29,0,0,0
COc1cc(C2C3=C(CCCC3=O)Nc3[nH]n(-c4ccccc4)c(=O)c32)ccc1OC(C)=O (configuration not stated),0,0,0,0,0,0,-,-,-
c1csc(-c2csc(-c3cccs3)n2)c1,-,0,0,0,-,0,-,-,-
COc1cccc(NC(=O)CSc2c3c(nc4ccccc24)CCCC3)c1,2392,0,20.6,0,0,0,21.9,0,0
Cc1ccc(C(=O)COC(=O)c2cn(-c3ccccc3)nc2-c2ccccc2)cc1[N+](=O)[O-],0,0,0,0,0,0,-,-,-
CCOC(=O)c1cnc2c(C(F)(F)F)cccc2c1N1CCOCC1,-,0,0,0,-,0,-,-,-
CCn1c(=O)cc(SCC(=O)Nc2ccc(OC)c(OC)c2)c2ccccc21,-,34,20,2203,-,42,48,33,32
Cn1c(=O)c2[nH]c(-c3ccccc3Cl)c(O)c2n(C)c1=O,0,0,0,0,0,0,-,-,-
CCC(C(=O)Nc1nnc(-c2ccco2)s1)c1ccccc1 (configuration not stated),-,27.3,26.4,0,-,0,27.4,20.8,0
Cc1cc(C)cc(CSCC(=O)N/N=C/c2ccc(OCC(=O)NCc3ccco3)cc2)c1,-,25,0,0,-,0,0,0,0
Cn1cc(C(=O)CCl)c2ccccc21,0,0,0,0,0,0,-,-,-
CCCC(=O)Nc1c2c(nc3ccccc13)N(c1ccccc1)CC2,2803,46,46,3204,2855,61,41,25,26
O=c1c2c3c(sc2ncn1/N=C/c1ccc([N+](=O)[O-])o1)CCCC3,-,0,0,0,-,0,-,-,-
CCn1c(=O)cc(SCC(=O)Nc2ccc(Cl)cc2)c2ccccc21,-,0,39,0,-,0,34,23,0
COc1cc2c(cc1NC(=O)CSc1nnc(Cc3cccs3)n1C)oc1ccccc12,-,0,0,0,-,0,-,-,-
O=C(Nn1c(O)c(C=C2N=c3ccccc3=N2)sc1=S)c1ccccc1Cl,-,29.8,0,0,-,0,25.9,21.2,0
C=CCC1(NC(C)c2ccccc2)CCCCC1 (configuration not stated),0,0,0,0,0,0,-,-,-
CN(CC1CCCO1)S(=O)(=O)c1ccc(C(=O)Nc2ccc3c(c2)OCO3)cc1 (configuration not stated),0,0,0,0,0,0,-,-,-
Cc1cc2ccccc2n1CCNC(=O)Cc1ccccc1,-,0,0,0,-,0,-,-,-
CCOC(=O)c1cnc2c(C)c(Cl)ccc2c1N1CCOCC1,-,40.1,0,0,-,0,-,-,-
COc1ccc(NC(=O)c2cn(CCC#N)nc2-c2cc3ccccc3o2)cc1,0,0,0,0,0,0,-,-,-
Cn1c(=O)cc(SCC(=O)NCCCN2CCOCC2)c2ccccc21,-,46,30,2011,-,28,0,0,0
Cc1cccc(-c2nnc(SCC#N)n2-c2cccc(Cl)c2)c1,-,0,0,0,-,0,-,-,-
CN1CCN(S(=O)(=O)c2ccc(NC(=O)COc3ccccc3Cl)cc2)CC1,0,0,0,0,0,0,-,-,-
Cc1ccc(S(=O)(=O)N(C)C)cc1NC(=S)N1CCCCC1CO (configuration not stated),0,0,0,0,0,0,-,-,-
O=C(CCSCc1ccccc1F)NCc1cccs1,0,0,0,0,0,0,-,-,-
